From PubChem
A549 viability: A549 cytotoxicity, counter-screen for Nrf2 inhibitors; Potency, µM (titrated, usually from 46 µM), without a hit: at the top dose activity change, negative = cytotoxicity, hits mostly inhibitors; actives 0.16% (n = 390,000); A549 ARE-Fluc cells, CellTiter-Fluor viability, 18-24 h; also: potency is read from the fitted curve at half-maximal effect; % is scaled to controls: 0 for no effect and ±100 for the full control effect
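Cytotoxicity counterscreen: CellTiter-Fluor fluorescence was measured in A549 ARE_Fluc cells after 18-24 h of compound exposure in a concentration series. The subsequent BugLite luminescent read reports ARE-luciferase activity.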
LDHA inh: LDHA (human) enzyme inhibition; P00338; activity change, % (values are at about 110 or 230 µM); actives 0.15% (n = 480,000); purified LDHA, NADH/diaphorase-resazurin fluorescence; hits give low values; in the data active = activity change below about -30%; inconclusive = mostly about -25% to -30%;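 also: plate controls were DMSO wells for no effect and wells without enzyme for full effect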
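Remaining NADH was detected by diaphorase (0.133 mg/mL) converting 37 µM resazurin to fluorescent resorufin, read at 0 and 20 minutes. The preceding 5-minute room-temperature reaction used 2 nM LDHA, 0.2 mM sodium pyruvate and 0.06 mM NADH at pH 7.4.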
ERG Ets-DNA blk: blocks human ERG Ets domain binding to DNA | P11308 | fluorescence polarization, His-ERG Ets domain / labelled DNA | Potency, µM (titrated, usually from 76.9 µM), for the others: at the highest dose FP activity, negative = inhibition, actives largely listed as inhibitors | actives 0.028% (n = 370,000); active = well fitted inhibition curve with a large enough effect in the polarisation, with a control signal flat; inconclusive = small, poorly fitted or top-dose-only effect, or effect the other way, or a change in a side signal; inactive = no such curve, though single readings can be large or run the other way; the % refers to the polarisation;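 also: polarization taken with two DNA probes labelled with fluorescein and Texas red; potency is read from the fitted curve at half-maximal effect; % of control where 0% means no effect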
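His-tagged ERG Ets domain (1 uM in the protein solution; 300mM KCl, 50mM Tris-HCl, 1mM EDTA, 1mM DTT, pH 7.5) received compound, then a probe mix of 5 nM fluorescein-DNA and 100nM Texas-615-DNA. Fluorescence polarization was read for both dyes.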
12-LOX inh: blocks human arachidonate 12S-lipoxygenase | actives 1.1% (n = 580,000) | Potency, µM (doses to about 108 µM), for inactives: at the top dose activity change, negative = inhibition, usual class: inhibitors | P18054 | purified 12hLO, xylenol orange hydroperoxide absorbance; also: potency is read from the fitted curve at half-maximal effect; % is scaled to controls: 0 for no effect and ±100 for the full control effect
Target sequence (P18054 whole entry, looked up): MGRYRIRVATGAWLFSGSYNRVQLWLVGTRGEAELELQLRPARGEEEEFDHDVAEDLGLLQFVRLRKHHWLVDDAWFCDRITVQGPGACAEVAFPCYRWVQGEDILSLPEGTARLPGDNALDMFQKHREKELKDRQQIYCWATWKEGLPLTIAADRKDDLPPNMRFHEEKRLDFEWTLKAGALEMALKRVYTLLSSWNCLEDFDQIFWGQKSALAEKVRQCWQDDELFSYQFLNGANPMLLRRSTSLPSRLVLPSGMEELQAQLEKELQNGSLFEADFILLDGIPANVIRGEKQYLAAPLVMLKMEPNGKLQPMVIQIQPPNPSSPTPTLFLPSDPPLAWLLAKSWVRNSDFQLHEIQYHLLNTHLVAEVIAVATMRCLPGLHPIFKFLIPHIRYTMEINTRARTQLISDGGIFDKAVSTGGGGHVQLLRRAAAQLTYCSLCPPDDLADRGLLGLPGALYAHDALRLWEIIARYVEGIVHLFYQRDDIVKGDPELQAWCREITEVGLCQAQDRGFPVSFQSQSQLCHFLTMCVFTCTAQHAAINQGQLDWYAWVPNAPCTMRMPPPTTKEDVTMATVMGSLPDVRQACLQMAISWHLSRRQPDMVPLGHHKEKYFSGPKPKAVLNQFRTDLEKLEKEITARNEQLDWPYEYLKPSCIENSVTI
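Purified human 12hLO (150 nM final) in 25 mM Hepes, 0.01% Triton X-100, pH 7.0 was preincubated 15 min at room temperature with compound. Then 40 uM arachidonic acid was added, 30 min. Hydroperoxide was read by Fe-XO absorbance ratio 573/405 nm.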
Nrf2 ARE act: activators of Nrf2 (ARE) signaling; AREc32 ARE-luciferase reporter (MCF7-derived line), luminescence, 24 h; Potency, µM (top dose mostly 46.1 µM), without a hit: at the top dose activation, usual class: activators; actives 0.31% (n = 410,000); also: potency is read from the fitted curve at half-maximal effect; % of control where 0% means no effect; nearly all actives have a fitted effect of over 65% in size
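Cells of the AREc32 ARE-luciferase line are plated in OPTI-MEM containing 5% FBS and left overnight at 37 deg C. Compounds are pinned in, incubation continues 24 hr, and firefly luciferase signal is then measured.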
Nrf2 inh: blocks Nrf2 signaling. A549 ARE-Fluc reporter, luciferase luminescence, 18-24 h. Potency, µM (highest dose often 46 µM), without a hit: at the top dose activity change, negative = inhibition, actives largely listed as inhibitors. actives 2.1% (n = 360,000); also: potency is read from the fitted curve at half-maximal effect; % is scaled to controls: 0 for no effect and ±100 for the full control effect; nearly all actives have a fitted effect of over 60% in size
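A549 ARE_Fluc cells, 5000/well, 5% FBS OPTI-MEM; compounds in dose-response, 18-24 h at 37 °C/5% CO2; CellTiter-Fluor viability read (Ex 405/Em 525), then BugLite luciferase luminescence = Nrf2 activity.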
* = called active by the depositor. Compounds with a hit are over-represented: about 2.7% of the library has one in this group of screens. Unless noted, calls follow the shape of the dose curve; as a rule, active = well fitted curve in the direction sought with a large enough effect; inconclusive = small, poorly fitted or top-dose-only effect, or another doubt; inactive = no such curve, though single readings can be large; an effect the other way counts as inactive or inconclusive.

For c1ccc2c(c1)nnn2-c1ncnc2sccc12 the results were A549 viability 0.7%, LDHA inh -3.1, ERG Ets-DNA blk 20.3%, 12-LOX inh 8.6%, Nrf2 ARE act 3.98µM* and Nrf2 inh inconclusive.
CC(=O)C1CCC2C3CCC4=CC(=O)CC[C@]4(C)[C@@]3(F)C(O)C[C@]12C (stereo not given in full) was read as A549 viability -3.6%, LDHA inh -5.1, ERG Ets-DNA blk 17.4%, 12-LOX inh 6.7%, Nrf2 ARE act -0.3% and Nrf2 inh 2.91µM*.
CCCCOc1ccc2c(C)cc(=O)oc2c1C was read as LDHA inh 9.9 and 12-LOX inh -1.2%.
COc1ccc(/C=C2\CCCC3C2=NN(C(=O)COC(=O)CNC(=O)c2ccccc2)C3c2ccc(OC)cc2)cc1 (stereo not given) was read as LDHA inh -2.2, ERG Ets-DNA blk -3.1%, 12-LOX inh 3.8%, Nrf2 ARE act 1.6% and Nrf2 inh 13µM*.
NS(=O)(=O)c1ccc(NNC(=O)c2ccc(NS(=O)(=O)c3cccs3)cc2)c([N+](=O)[O-])c1 was read as LDHA inh 0.1 and 12-LOX inh -10.3%.
Screening COc1ccc2c(c1)C(n1c(C)ccc1C)C(=O)N2C (stereo not given) returned 12-LOX inh 11.2µM*.
For Cc1ccc(C(N)=O)c(OCc2coc(-c3ccc(F)cc3)n2)c1 the results were LDHA inh -0.6 and 12-LOX inh -27.6%.
Screening Cc1cccc(C(=O)NCC(=O)N(C)Cc2ccc(-c3ccc(Cl)cc3)o2)c1 returned LDHA inh 4.7 and 12-LOX inh inconclusive.
For Cc1ncsc1CCC(=O)N1CCC2(CCNCC2)CC1 the results were 12-LOX inh 15.8µM*.
Screening CCCCn1nnc(NC(=O)COc2ccc(Cl)cc2Cl)n1 returned LDHA inh 4.5 and 12-LOX inh inconclusive.
For COc1ccc(-n2ncc3c(NC(C)C)ncnc32)cc1 the results were A549 viability -4.6%, LDHA inh -7.4, ERG Ets-DNA blk 3.8%, 12-LOX inh inconclusive, Nrf2 ARE act -2.4% and Nrf2 inh inconclusive.
Screening CCc1ccc(N2C=C(C(=O)OC)C(c3ccccc3F)C(C#N)=C2N)cc1 (stereo not given) returned LDHA inh -2.9 and 12-LOX inh 44.7µM*.
Screening O=c1[nH]nc(SCc2ncc(-c3ccccc3)o2)n1CCc1ccccc1 returned LDHA inh -10.2 and 12-LOX inh 11.2%.
CCn1cc(CNC(=O)c2cc(-c3ccc(C)c(C)c3)nc3ccccc23)cn1 was read as LDHA inh 1.3 and 12-LOX inh 14.3%.
CCc1ccccc1NC(=O)c1cccc(NC(=O)/C=C/c2ccco2)c1 was read as A549 viability -12.6%, LDHA inh -1.6, ERG Ets-DNA blk 6.8%, 12-LOX inh -31.3%, Nrf2 ARE act 16.7% and Nrf2 inh -5.2%.
`O=S(=O)(NCC1CN(S(=O)(=O)c2c(F)cccc2F)C1)c1ccc2c(c1)OCCO2` gave A549 viability -12.0%, LDHA inh -14.5, 12-LOX inh 12.0%, Nrf2 ARE act 2.3% and Nrf2 inh 11.6µM*.
CC(O)(c1cccc(F)c1)c1nc(/C=C/c2ccccc2)cs1 (stereo not given) was read as LDHA inh -10.7, 12-LOX inh inconclusive and Nrf2 ARE act -0.2%.
Screening Cc1cc(NC(=O)c2ccoc2)ccc1N1CCCC1=O returned LDHA inh 11.8 and 12-LOX inh -4.1%.
Screening C/C(=N\NC(N)=S)C1C2C3CC4C5CC(C42)C1C53 (stereo not given) returned A549 viability 0.8%, LDHA inh -2.0, ERG Ets-DNA blk 22.0%, 12-LOX inh 17.8µM*, Nrf2 ARE act 3.9% and Nrf2 inh -8.2%.
`CC(=O)c1ccccc1NC(=O)c1ccc(OCc2c(C)noc2C)cc1` gave A549 viability 0.2%, LDHA inh -3.9, ERG Ets-DNA blk 0.2%, 12-LOX inh 5.5%, Nrf2 ARE act 2.4% and Nrf2 inh 13µM*.
CCc1cccc(NC(=S)Nc2cccc3ccccc23)c1 was read as A549 viability 3.3%, LDHA inh 5.0, ERG Ets-DNA blk 17.0%, 12-LOX inh 44.7µM*, Nrf2 ARE act 7.0% and Nrf2 inh 9.3%.
For CCc1nnc(NC(=O)c2cc(S(=O)(=O)N(CC)CC)ccc2Cl)s1 the results were A549 viability -16.9%, LDHA inh -6.6, ERG Ets-DNA blk -5.3%, 12-LOX inh 1.0%, Nrf2 ARE act 2.9% and Nrf2 inh 16.4µM*.
`COc1ccc(-n2c(SCc3cccnc3)nc3c(c2=O)SCC3)cc1OC` gave A549 viability 0.2%, LDHA inh -0.3, ERG Ets-DNA blk 10.4%, 12-LOX inh 7.3%, Nrf2 ARE act -1.1% and Nrf2 inh inconclusive.
Screening Oc1oc(-c2ccco2)nc1C=Nc1ccccc1 returned A549 viability -2.3%, LDHA inh 3.1, 12-LOX inh -26.9%, Nrf2 ARE act 12.6µM* and Nrf2 inh 1.4%.
For Cc1ccc(S(=O)(=O)N(C)C)cc1NC(=O)c1cc(C(C)(C)C)nn1Cc1ccccc1 the results were A549 viability 4.8%, LDHA inh 0.7, ERG Ets-DNA blk 0.6%, 12-LOX inh 0.0%, Nrf2 ARE act 2.3% and Nrf2 inh 10.3µM*.
CC(Oc1ccccc1)C(=O)N1CCC2(CC1)NC(=O)N(c1ccccc1Cl)N2 (stereo not given) was read as 12-LOX inh 1.41µM*.
`O=C(NCc1ccc2c(c1)OCO2)c1nn(-c2ccccc2)c(=O)c2ccccc12` gave A549 viability 1.0%, LDHA inh 5.6, ERG Ets-DNA blk 2.1%, 12-LOX inh -10.1%, Nrf2 ARE act -0.9% and Nrf2 inh inconclusive.
CC/C(=C/c1sc2ccc(C)cc2[n+]1CCCS(=O)(=O)[O-])SC was read as A549 viability -10.4%, LDHA inh 0.2, ERG Ets-DNA blk inconclusive, 12-LOX inh -2.7%, Nrf2 ARE act -0.7% and Nrf2 inh -1.0%.
Screening Cc1ccc2oc(-c3ccc(NC(=O)c4ccccc4F)cc3)nc2c1 returned LDHA inh 2.2 and 12-LOX inh -2.0%.
For COC(=O)CN1C(=O)S/C(=C/c2ccc(N3CCCCC3)o2)C1=O the results were LDHA inh 50.5, ERG Ets-DNA blk inconclusive, 12-LOX inh 44.7µM*, Nrf2 ARE act 6.0% and Nrf2 inh -7.7%.
